Test results published in PubChem BioAssay (EPA / NIEHS).
Where “and” joins values, the source holds several entries; their conditions need not be identical. Identical values can stand only once. Calls of active or inactive are those of the source. The calls were made as follows: active = hit-call score of the fitted dose curve at least 0.9, where 1 is the maximum; inactive = score below 0.9.

What follows are compounds tested on Secreted IgG (sIgG), gene 3500 (assay: BSK_BT_sIgG: BioMAP Diversity Plus: BT Assay for Secreted IgG (sIgG) Biomarker Activity (AID 2284226)). Details: primary human B cells with PBMC.
Description: BSK_BT is a cell-based, multiplexed-readout assay that uses B cell and peripheral blood mononuclear cells, a human vascular primary cell co-culture, with measurements taken at 24 hours after chemical dosing in a microplate: 96-well plate.BSK_BT_sIgG is an assay component measured in the BSK_BT assay. It measures secreted IgG related to regulation of gene expression using ELISA technology.Data from the assay component BSK_BT_sIgG was analyzed at the endpoint, BSK_BT_sIgG, in the positive analysis fitting direction relative to DMSO as the negative control and baseline of activity. Using a type of cytokine quantitation reporter, gain or loss-of-signal activity can be used to understand protein changes. To generalize the intended target to other relatable targets, this assay endpoint is annotated to the 'immunoglobulin' intended target family, where the subfamily is 'IgG'.
The levels of cell surface (or secreted, indicated by the prefix "s") biomarker endpoints were measured by ELISA. Overt cytotoxicity to cells in confluent adherent cultures (all systems other than the BT system) was assessed by measuring total protein levels using sulforhodamine B (SRB) staining in parallel cultures at the time of biomarker measurements, indicated as SRB endpoints. For proliferation assays for adherent cell types, individual cell types are cultured at sub-confluence and relative cell numbers quantified by SRB staining at time points optimized for each system (48 h: 3C and CASM3C systems; 72 h: BT and HDF3CGF systems; 96 h: SAg system). SRB was performed by staining cells with 0.1% SRB after fixation with 10% TCA and reading wells at 560 nm.Viability and proliferation of PBMC (T cells) was quantified by Alamar Blue reduction for the SAg and BT systems. For PBMC viability (referred to as PBMC Cytotoxicity within the assay endpoint names), cells were plated (75,000/well in a 96-well plate) and then chemical samples added for 1 h before addition of activators, SEB and TSST-1 (20 ng/mL final concentration each). Cells were incubated for 90 h. Then, Alamar Blue (20 uL/well) (Invitrogen, Cat DAL1100) was added for 6 h, and the plates were read with a fluorescence microplate reader at 546/580 nm (excitation/emission). For PBMC proliferation, cells were plated and activated as above but incubated for only 16 h prior to addition of Alamar Blue. Plates were read after 6 h.

Row | SMILES | AC50 | outcome
1 | CNC(=O)Oc1cc(C)c(SC)c(C)c1 | 10.6 µM (active) | 
2 | COC(C)(C)CCC[C@H](C)C/C=C/C(C)=C/C(=O)OC(C)C | 13.4 µM (active) | 
3 | CC(C)(c1cc(Cl)c(O)c(Cl)c1)c1cc(Cl)c(O)c(Cl)c1 |  | inactive
4 | O=C1C=CC(=O)C=C1 | 10.9 µM (active) and 28 µM (active) | 
5 | CCCCCCCCCCCC#N |  | inactive
6 | CC(C)(C)C(=O)CCl | 8.03 µM (active) | 
7 | O=S(=O)(c1ccccc1)c1ccccc1 |  | inactive
8 | CCC(C)c1cc([N+](=O)[O-])cc([N+](=O)[O-])c1OC(=O)C=C(C)C (stereo not given) | 20 µM (active) | 
9 | O=c1[nH]c(Cl)c(Cl)cc1Cl |  | inactive
10 | CCCOC(=O)c1ccccc1C(=O)OCCC | 20 µM (active) | 
11 | CC(C)COP(=O)(OCC(C)C)OCC(C)C |  | inactive
12 | O=C(O)CCCc1ccc(N(CCCl)CCCl)cc1 | 3.48 µM (active) and 5.7 µM (active) | 
13 | O=C1C(Cl)=C(Cl)C(=O)C(Cl)=C1Cl | 32.6 µM (active) | 
14 | CCc1cc(C)cc(CC)c1-c1c(OC(=O)C(C)(C)C)n2n(c1=O)CCOCC2 |  | inactive
15 | Cc1ccc(OP(=O)(Oc2ccc(C)cc2)Oc2ccc(C)cc2)cc1 (tested in a mixture with another compound) | 13.5 µM (active) | 
16 | CC(=O)/C=C/c1ccccc1 | 27.2 µM (active) | 
17 | O=c1c2ccccc2c(=O)c2c1cc(Cl)c1[nH]c3c([nH]c12)c(Cl)cc1c(=O)c2ccccc2c(=O)c13 |  | inactive
18 | Oc1cc(Cl)ccc1Cl |  | inactive
19 | O=[N+]([O-])C=Cc1ccccc1 | 5.7 µM (active) | 
20 | COCC(=O)N(c1c(C)cccc1C)N1CCOC1=O |  | inactive
21 | CC(C)(C)C(O)C(Oc1ccc(-c2ccccc2)cc1)n1cncn1 (stereo not given) | 17.9 µM (active) | 
22 | CC1(C)[C@H](C(=O)O[C@H](C#N)c2cccc(Oc3ccccc3)c2)[C@@H]1C=C(Br)Br | 23.2 µM (active) and 29.8 µM (active) | 
23 | Clc1ccc(-c2ccccc2)cc1 |  | inactive
24 | CC(C)CCCCCCCOP(=O)(Oc1ccccc1)Oc1ccccc1 | 18.9 µM (active) | 
25 | c1ccc(Nc2ccc3ccccc3c2)cc1 | 31.5 µM (active) | 
26 | C=CC(=O)OCC(CC)CCCC (stereo not given) |  | inactive
27 | CC(C)CCCCCCCOC(=O)c1ccccc1C(=O)OCCCCCCCC(C)C |  | inactive
28 | O=P1(NCCCl)OCCCN1CCCl (stereo not given) |  | inactive
29 | C=CCN(CC=C)C(=O)C(Cl)Cl |  | inactive
30 | Nc1ccc(-c2ccc(N)c(N)c2)cc1N | 15.4 µM (active) | 
